High-throughput results deposited in PubChem by National Center for Advancing Translational Sciences (NCATS).
In the library only some 12% were active in any assay of this set; here they are far more common.
PI5P4K alpha inh – qHTS for Inhibitors of phosphatidylinositol 5-phosphate 4-kinase (PI5P4K) | Phosphatidylinositol 5-phosphate 4-kinase type-2 alpha (Homo sapiens), P48426 | PI5P4Kalpha enzyme, ADP-Glo luminescence, 60 min; hits give low values | max response, % | 330,000 tested, 1.2% active | AID 652105, 2013; active = max response of -50% or lower; inconclusive = between -30% and -50%; inactive = -30% or higher; note: value at the top dose of about 77 µM; % is set by controls: 0 for no effect and ±100 for the full control effect
Target sequence (P48426 whole entry, looked up): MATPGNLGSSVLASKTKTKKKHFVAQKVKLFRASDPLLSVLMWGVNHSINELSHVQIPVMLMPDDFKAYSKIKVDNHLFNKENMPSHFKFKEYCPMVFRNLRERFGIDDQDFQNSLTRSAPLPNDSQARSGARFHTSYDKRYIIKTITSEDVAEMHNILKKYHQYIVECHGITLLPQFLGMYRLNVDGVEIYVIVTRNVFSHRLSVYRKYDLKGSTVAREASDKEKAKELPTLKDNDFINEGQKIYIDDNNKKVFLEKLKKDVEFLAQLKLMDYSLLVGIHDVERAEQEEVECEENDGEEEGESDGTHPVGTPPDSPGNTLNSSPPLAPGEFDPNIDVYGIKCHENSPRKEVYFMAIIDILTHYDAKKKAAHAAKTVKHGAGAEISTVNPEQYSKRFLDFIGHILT
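Luminescence from ADP-Glo served as readout of PI5P4Kalpha activity in a qHTS format. Reaction: enzyme, substrate, compound, ATP at 5 microM final, 60 min at RT.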
PLK1 PBD inh – qHTS for Inhibitors of PLK1-PDB (polo-like kinase 1 - polo-box domain): Primary Screen; Serine/threonine-protein kinase PLK1 (Homo sapiens), P53350; Plk1 PBD binding of FITC phosphopeptide, fluorescence polarization; Potency, µM, without a hit: max response, negative = inhibition, actives largely listed as inhibitors; 360,000 tested, 2.8% active; note: potency is the fitted concentration of half-maximal effect; series mostly up to about 57 µM; % is set by controls: 0 for no effect and ±100 for the full control effect; nearly all actives have a fitted effect of over 65% in size
BAZ2B inh – qHTS Assay for Inhibitors of BAZ2B; AlphaScreen BAZ2B-H3K14Ac peptide displacement; AID 504333, 2011; Potency, µM (series often up to 114 µM), for the others: at the highest dose activity change, negative = inhibition, actives largely listed as inhibitors; 360,000 tested, 4.4% active; note: potency is the fitted concentration of half-maximal effect; % is set by controls: 0 for no effect and ±100 for the full control effect; nearly all actives have a fitted effect of over 60% in size
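BAZ2B 50 nM plus b-H3(5-23)K14Ac 50 nM, PBS pH 7.4/0.01% Tween-20, 30 min RT; compound added (max 110 uM), 30 min RT; streptavidin donor/Ni-chelate acceptor beads 10 ug/mL final, 20 min dark; AlphaScreen read.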
JMJD2A Tudor inh – qHTS Assay for Inhibitors of JMJD2A-Tudor Domain. Lysine-specific demethylase 4A (Homo sapiens), O75164. AlphaScreen JMJD2A-Tudor / H3K4me3 peptide binding. Potency, µM (top dose mostly 114 µM), without a hit: at the top dose activity change, negative = inhibition, actives largely listed as inhibitors. 390,000 tested, 4.4% active. AID 504339, 2011; note: potency is the fitted concentration of half-maximal effect; % is set by controls: 0 for no effect and ±100 for the full control effect; nearly all actives have a fitted effect of over 50% in size
G9a block – qHTS Assay for Inhibitors of Histone Lysine Methyltransferase G9a; 350,000 tested, 8.8% active; G9a H3K9 monomethylation, AlphaScreen, 2 h; AID 504332, 2011; Potency, µM (highest dose often 102 µM), inactives show at the top dose activity, negative = inhibition, hits mostly inhibitors; note: potency is the fitted concentration of half-maximal effect; % is set by controls: 0 for no effect and ±100 for the full control effect; nearly all actives have a fitted effect of over 75% in size
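Signal arises when biotinylated H3K9 peptide, once monomethylated, bridges streptavidin donor and antibody-captured acceptor beads. Enzyme at 20 nM was preincubated 15 min with test compounds; peptide 500 nM and SAM 20 uM then reacted for 2 h.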
HP1b binding inh – HTS for Inhibitors of HP1-beta Chromodomain Interactions with Methylated Histone Tails. Chromobox protein homolog 1 (Homo sapiens), P83916. 390,000 tested, 0.56% active. AlphaScreen HP1-beta / biotin-H3K9me3 peptide binding. Potency, µM (series often up to 114 µM), for the others: at the highest dose activity change, negative = inhibition, most hits filed as inhibitors; note: potency is the fitted concentration of half-maximal effect; nearly all actives have a fitted effect of over 70% in size
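AlphaScreen: HP1-beta (50 nM) preformed 30 min with biotin-H3(1-18)K9me3 peptide (50 nM) in PBS pH 7.4, 0.01% Tween-20. Compound added for 30 min at RT, then streptavidin donor/nickel chelate acceptor beads (10 ug/mL) for 30 min.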
* marks the source's active call; other numbers are inactive results; ? = inconclusive; nt = no result given; [ ] = another dose, or the depositor's remark. Unless noted, calls come from the whole dose curve; as a rule, active = well fitted curve in the direction sought with a large enough effect; inconclusive = small, poorly fitted or top-dose-only effect, or another doubt; inactive = no such curve, though single readings can be large; an effect the other way counts as inactive or inconclusive.

SMILES	PI5P4K alpha inh	PLK1 PBD inh	BAZ2B inh	JMJD2A Tudor inh	G9a block	HP1b binding inh
CC(=O)Nc1c(C)nn(-c2ccccc2)c1N1CCC(C(=O)Nc2ccccc2C(F)(F)F)CC1	nt	nt	10%	-5%	32%[59 µM]	25%[57 µM]
Cc1cn([C@H]2C[C@H](O)[C@@H](CNCc3cccn3-c3nccs3)O2)c(=O)[nH]c1=O	4	-4%	nt	nt	nt	nt
Cc1ccc2nc(NC(=O)CSc3nccn3Cc3ccc(F)cc3)sc2c1	nt	nt	?	?	?	-22%[57 µM]
COCC(C)N=C1NN=C(c2ccc(NC(C)=O)cc2)CS1 (stereo not drawn)	3	-25%	?	-17%	11µM*	20%
S=c1[nH]nc(COc2cccc(Cl)c2)n1Cc1ccccc1	-1	-26%	-19%	-34%	-32%[12.7 µM]	15%
CSc1ncccc1C(=O)OCC(=O)Nc1cccc(S(=O)(=O)N2CCOCC2)c1	0	-4%	nt	-25%	nt	8%
CCOc1cc(/C=N/NC(=O)c2cc(C3CC3)[nH]n2)ccc1O	3	-8%	-27%	50µM*	45µM*	-1%
O=C(Nc1cccc(/C=C/c2ccccn2)c1)c1ccc(-n2cncn2)c([N+](=O)[O-])c1	-6	1%	-33%	?	35µM*	-2%
CCCCCn1c(NC(=O)c2ccco2)c(S(=O)(=O)c2ccc(C)cc2)c2nc3ccccc3nc21	nt	21µM*	-29%	-15%	-19%[59 µM]	24%
Cc1cccc(N2CCC(N=CN(C)C)=N2)c1	-1	-8%	-24%	?	4µM*	6%
CCc1ccccc1NC(=O)c1sc(-n2nc(C)c(Cc3ccc4c(c3)OCO4)c2C)nc1C	nt	nt	1%	0%	8%[59 µM]	43%
C(=N\N1CCN(Cc2cccc3ccccc23)CC1)/c1cccnc1	nt	3%	40µM*	45µM*	50µM*	-42%
CC(=O)N1CCN(c2ccc(NC(=O)c3ccc4ccccc4c3)cc2)CC1	-6	-5%	7%	1%	11%	20%
O=C(O)c1ccc(Nc2nc(-c3cccnc3)nc3ccccc23)cc1	nt	nt	-1%	nt	56µM*	nt
O=C(NC(=S)N1CCCC1)c1cccc([N+](=O)[O-])c1	-2	-6%	-38%	-21%	79µM*	50%
CCOC(=O)c1c(NC(=O)/C=C/c2ccc(C)cc2)sc(C(C)=O)c1C	nt	nt	11%	-10%	?	36%
CS(=O)(=O)c1ccccc1-c1nnc(NC(=O)c2ccco2)o1	-2	-2%	50µM*	20µM*	14µM*	14%
O=[N+]([O-])c1ccc(NC(=S)N2CCN(S(=O)(=O)c3ccccc3)CC2)cc1	-6	-12%	-30%	?	50µM*	-2%
CCN(c1cccc(C)c1)S(=O)(=O)c1nnc(NC(=O)c2cccs2)s1	nt	nt	3.5µM*	?	3.2µM*	?
CCCN1CCN(C(=S)Nc2sc(CC)cc2C(=O)OC)CC1	1	-2%	-37%	?	50µM*	15%
CC(=O)N1c2ccccc2Sc2ccc3ccccc3c21	-18	3%	nt	nt	nt	nt
C/C(=N\Nc1nc2ccccc2nc1C)c1ccccc1O	11	-5%	-13%	-21%	22µM*	-8%
Cc1ccc(NC(=O)CS(=O)CC(=O)NCCCN(C)c2ccccc2)cc1 (stereo not drawn)	nt	-3%	9%	-10%	40µM*	10%
Brc1ccc2ncc3ccccc3c2c1	8	0%	nt	8%	nt	38%
COc1cc(C(=O)N[C@H](C(=O)OCC(=O)NC2CCCCCC2)C(C)C)cc(OC)c1OC	-1	4%	nt	-2%	nt	39%
O=C1/C(=C/c2ccncc2)CCc2ccccc21	?	-4%	-28%	-12%	-3%	35%
